The supplement of paper PMC6555819

Assays:
Test in all cases: PBM binding z-score (relative to random genomic background probes); higher = stronger binding; sequences stand for … in GC…GCGATTGACAGCGTAGAATGAAGG
[1] = test system: FXR:RXRa (NR concentration 270 nM, RXRa partner concentration 90 nM)
Outline: (§1)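 Custom Agilent 4×180K protein-binding microarrays carried double-stranded probes. Their 34-nt variable regions held direct-repeat seeds, single-nucleotide variants, half-site ablations and random human genomic background sequences. Arrays were incubated 1 h with ligand-free nuclear receptor dimers in PBS pH 7.4, 2% milk, 0.02% Triton X-100, 1 mM DTT, 0.2 mg/mL BSA and 0.4 mg/ml salmon testes DNA. Antibodies against each partner (one per run) detected binding, and scanned fluorescence was regression-normalized. Binding z-scores use random background probes as reference.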

[2] = test system: LXRa:RXRa (NR concentration 270 nM, RXRa partner concentration 90 nM)
Outline: as §1

[3] = test system: LXRa homodimer (NR concentration 270 nM)
Outline: as §1

[4] = test system: LXRb:RXRa (NR concentration 270 nM, RXRa partner concentration 90 nM)
Outline: as §1

[5] = test system: LXRb homodimer (NR concentration 270 nM)
Outline: as §1

[6] = test system: PPARa:RXRa (NR concentration 270 nM, RXRa partner concentration 90 nM)
Outline: as §1

[7] = test system: PPARg:RXRa (NR concentration 180 nM, RXRa partner concentration 90 nM)
Outline: as §1

[8] = test system: PPARg:RXRa 270nM:90nM, anti-RXR (NR concentration 270 nM, RXRa partner concentration 90 nM)
Outline: as §1

[9] = test system: PPARg:RXRa 30nM:10nM, anti-RXR (NR concentration 30 nM, RXRa partner concentration 10 nM)
Outline: as §1

[10] = test system: PPARg:RXRa 90nM:30nM, anti-RXR (NR concentration 90 nM, RXRa partner concentration 30 nM)
Outline: as §1

[11] = test system: PPARg:RXRa DBDmut IVT, anti-RXR (DBD mutation: RXRa K156A/R161A, NR concentration 270 nM, RXRa partner concentration 90 nM)
Outline: as §1

[12] = test system: PPARg:RXRa IVT, anti-PPARg (NR concentration 270 nM, RXRa partner concentration 90 nM)
Outline: as §1

[13] = test system: PPARg DBDmut:RXRa IVT, anti-PPARg (DBD mutation: PPARg1 K132A/R137A, NR concentration 270 nM, RXRa partner concentration 90 nM)
Outline: as §1

[14] = test system: PPARg DBDmut IVT, anti-PPARg (DBD mutation: PPARg1 K132A/R137A, NR concentration 270 nM)
Outline: as §1

[15] = test system: PPARg homodimer (NR concentration 180 nM)
Outline: as §1

[16] = test system: PXR:RXRa (NR concentration 270 nM, RXRa partner concentration 90 nM)
Outline: as §1

[17] = test system: PXR homodimer (NR concentration 270 nM)
Outline: as §1

[18] = test system: RARa:RXR (NR concentration 270 nM, RXRa partner concentration 90 nM)
Outline: as §1

[19] = test system: RARa homodimer (NR concentration 270 nM)
Outline: as §1

[20] = test system: RARb:RXRa (NR concentration 270 nM, RXRa partner concentration 90 nM)
Outline: as §1

Sequence | PBM binding z-score [1] | PBM binding z-score [2] | PBM binding z-score [3] | PBM binding z-score [4] | PBM binding z-score [5] | PBM binding z-score [6] | PBM binding z-score [7] | PBM binding z-score [8] | PBM binding z-score [9] | PBM binding z-score [10] | PBM binding z-score [11] | PBM binding z-score [12] | PBM binding z-score [13] | PBM binding z-score [14] | PBM binding z-score [15] | PBM binding z-score [16] | PBM binding z-score [17] | PBM binding z-score [18] | PBM binding z-score [19] | PBM binding z-score [20]
CGTCCAAGGTCAATGCTAGGTCATTGAAAGCATT | 7.16 | 6.36 | 5.55 | 4.79 | 1.21 | 5.28 | 4.04 | 4.94 | 1.89 | 3.66 | 3.36 | 3.99 | 1.51 | 0.205 | 6.45 | 5.79 | 3.15 | 6.69 | 1.7 | 5.19
GGAACGCGGGCATTCGAGTTGATAGCATGGCGAT | -0.388 | -0.465 | -0.588 | -1.04 | -1.3 | -1.13 | -0.044 | -0.711 | -0.908 | -0.624 | -0.393 | -0.666 | -1.41 | -1.44 | -1.1 | -0.103 | -0.449 | -0.652 | -1.13 | -0.209
GGAACGAGGGCAAACTTGATAGCATCTGTCGACG | 1.14 | 0.523 | -0.0239 | 0.598 | -0.25 | 2.18 | 1.54 | 1.87 | 0.362 | 1.16 | 4.42 | 3.21 | 0.0378 | -0.343 | 0.366 | 0.618 | 0.169 | 0.525 | -0.264 | 2.16
TGATATAGGTAAATGCTAGGTGAAAGTCCGATCT | 0.297 | 0.127 | 0.0779 | -0.0435 | -0.105 | 1.62 | 1.45 | 1.84 | 1.05 | 1.44 | 4.45 | 3.66 | 0.978 | 0.956 | 0.829 | -0.09 | 0.293 | 0.178 | 1.15 | 0.212
CGTCCAAGGTCAAAGGTCAGTGATGAGATGACGG | 8.34 | 6.88 | 3.97 | 6.55 | 2.01 | 7.15 | 10.7 | 8.75 | 8.43 | 9.31 | 4.14 | 5.89 | 0.972 | 0.974 | 3.97 | 6.83 | 1.94 | 8.65 | 1.61 | 6
AGTCAAAGTTCAGCTAGGTAACGTAAGATATGCT | 3.9 | 3.86 | 1.68 | 1.91 | 0.177 | 3.34 | 4.61 | 4.73 | 2.11 | 4.07 | 0.153 | 2.1 | 0.968 | 0.836 | 1.67 | 3.01 | 1.8 | 2.29 | 1.19 | 4.37
ATACCAAGGTGATCGTGAGGTCGATGATACTAAC | 1.46 | 0.961 | 0.482 | 0.993 | -0.149 | 1.34 | 0.934 | 0.585 | 0.169 | 0.24 | 0.508 | 1.52 | 0.609 | 0.528 | 0.828 | 1.91 | 0.391 | 1.9 | 0.262 | 1.55
